# Source: PubChem BioAssay AID1259240 (Keith Lab, Institute of Cancer Science, University of …, 2017)
# A number with no mark means an inactive call. The source made the active and inactive calls. No stated cut-off is given here; in the data, active means fold change mostly below about -2 (no sharp cut-off); inactive means mostly above about -1.8.
# Experiment: TERT promoter activity modulators, primary screen, cell-based, luciferase reporter, human (AID 1259240)
# Conditions: A2780 TERT promoter luciferase reporter, 16 h; at 20 µM, fold versus average of vehicle-only wells
Structure (SMILES),fold change,outcome
O=C(O)c1ccc(CNc2c(N3CCOCC3)c(=O)c2=O)cc1,1.05,
COC(=O)c1ccc(CSc2nc(-c3ccco3)nc3c2c(=O)n(C)c(=O)n3C)o1,-1.08,
CN(C(=O)c1ccc2c(=O)n3c(nc2c1)CCCCC3)c1ccc(F)cc1,-1.12,
Cc1noc(C(=O)Nc2sc3c(c2C#N)CCC3)c1Cl,1.31,
O=S(=O)(c1cccc(-c2cn3ccccc3n2)c1)N1CCCCC1,-1.03,
CCc1cccc2c1NC(=O)C2(O)CC(=O)c1cccs1 (configuration not stated),1.14,
CCc1ccc2[nH]cc(S(=O)(=O)c3ccc(C)c(C)c3)c(=O)c2c1,1.15,
Cc1ccc(Cn2nc(C)c(NC(=O)c3onc(C)c3Cl)c2C)cc1,1.31,
CCc1ccc2c(c1)c1n[nH]c(=S)nc1n2CC,1.17,
CCN1C(=O)C(O)(CC(=O)c2ccc3c(c2)OCCO3)c2ccccc21 (configuration not stated),-1.17,
COc1cc2c(c(OC)c1)C(c1ccc(Br)cc1)CC(=O)N2 (configuration not stated),1.09,
Cc1noc(C(=O)NC(C)C)c1Cl,1.11,
COCCn1c(SCC(=O)Nc2cc(C)on2)nc2c(c1=O)SC(C)C2 (configuration not stated),-1.21,
COCCn1cc(/C=C2/C(=O)Nc3ccccc32)c2ccccc21,1.23,
CCOC(=O)N1CCC(Nc2c(N3CCCC3)c(=O)c2=O)CC1,-1.12,
O=C(NC1CCCC1)c1ccc(CNc2c(NC3CCCC3)c(=O)c2=O)cc1,1.06,
CCOc1ccc2[nH]c(C)c(CN3CC4(C)CC3CC(C)(C)C4)c(=O)c2c1 (configuration not stated),-1.96,
CCOC(=O)C1=C(CS(=O)(=O)c2ccc(Cl)cc2)NC(=O)NC1c1ccc(OCC)cc1 (configuration not stated),1.7,
O=C(O)CN1C(=O)/C(=C/c2ccc(SCc3ccccc3)o2)SC1=S,1.04,
CN1C(=O)/C(=C/c2cn(CC(N)=O)c3ccccc23)c2ccccc21,1.5,
CC(C)(C)NC(=O)Cn1c(=O)oc2ccc(Cl)cc21,-3.03 (active),
O=C(Cn1c(=O)oc2cc(S(=O)(=O)NC3CCCC3)ccc21)N1CCCC1,-1.19,
CCOC(=O)N1CCC(Nc2c(N(CC)CC)c(=O)c2=O)CC1,1.22,
CC(C)Cc1c(O)nc(SCCN2CCOCC2)[nH]c1=O,-1.64,
Cc1nc2cc(-c3ccccc3)nn2c(C)c1CCC(=O)NC(C)CCc1ccco1 (configuration not stated),-2.05 (active),

Structure (SMILES),fold change,outcome
Cc1c(/C=C2/SC(=S)N(CC(=O)O)C2=O)c2ccccc2n1C,1.33,
O=C(Nc1ccc(S(=O)(=O)N2CCCC2)cc1)C1c2ccccc2Oc2ccccc21,-1.83,
COc1ccccc1NC(=O)Nc1ccc2c(c1)C(=O)OC2,1.33,
CCN(CCO)CCNc1cc(N2CCCC(C)C2)c2noc3c2c1C(=O)c1ccccc1-3 (configuration not stated),-6.87 (active),
CCOC(=O)c1sc(NC(=O)c2cc(C)no2)c(C(=O)OCC)c1C,1.26,
COC(=O)c1nc2n(n1)C(c1cccc(Br)c1)C1=C(CCCC1=O)N2 (configuration not stated),,inactive
Cn1c(-c2ccc(N)cc2)nc2cc(N)ccc21,-1.51,
CCn1c(Oc2ccccc2)nc2c1c(=O)n(C)c(=O)n2C,-1.53,
CC1(C)CNC(=O)c2sc(NC(=O)CN3CCOCC3)nc2C1,-1.75,
CN1CCc2c(sc3c2C(=O)NC(c2cccc(Cl)c2Cl)N3)C1 (configuration not stated),-1.43,
COc1ccc(-c2n[nH]c3c2C(c2ccccc2)NC3=O)cc1 (configuration not stated),-1.24,
CC1Cc2ccccc2N1S(=O)(=O)c1cccc2cccnc12 (configuration not stated),-2.15 (active),
Cc1ccc(C)c(Nc2nc3ccccc3n3nnnc23)c1,1.43,
NC(=O)C1CCN(C(=O)CCCc2nnc3n4nc(-c5ccccc5)nc4c4ccccc4n23)CC1,-1,
O=C(CCSCCc1ccccn1)Nc1nccs1,1.07,
COc1ccc(OC)c(NC(=O)CSc2nc(-c3cccs3)nc3c2c(=O)n(C)c(=O)n3C)c1,1.71,
c1cncc(Cc2nnc(N3CCC4(CC3)OCCO4)c3ccccc23)c1,-1.13,
Fc1ccc(CNc2nnc(Cc3ccncc3)c3ccccc23)cc1,-1.53,
Cc1nc2cc(-c3ccccc3)nn2c(C)c1CCC(=O)NC(C)c1ccc2c(c1)OCCO2 (configuration not stated),-3.95 (active),
CC(C)Cc1cc(C(=O)Nc2cnn(Cc3ccc(F)cc3)c2)no1,-1.44,
CC(=O)c1sc2nc(-c3ccc(Br)cc3)cn2c1C,-17 (active),
CCOC(=O)N1CCC(Nc2ccc3nncn3n2)CC1,-1.14,
CC(C)SC1=NSC2=NC(=O)/C(=C\c3ccco3)C(=N)N21,1.5,
CCOC(=O)C1CCCN(c2c(N3CC(C)CC(C)C3)c(=O)c2=O)C1 (configuration not stated),-1.11,
O=C(CC1(O)C(=O)Nc2ccccc21)c1cc2ccccc2o1 (configuration not stated),1.08,

Structure (SMILES),fold change,outcome
CCc1nc(N)c(C#N)c(-c2ccco2)c1C,-2.16 (active),
CC(=O)C(Sc1nc(C)nc2c1c(=O)n(C)c(=O)n2C)C(C)=O,1.87,
CCOC(=O)C1=C(CS(=O)(=O)c2ccc(C)cc2)NC(=O)NC1c1ccccc1 (configuration not stated),1.64,
c1ccn2c(SCc3ccc4c(c3)OCCO4)nnc2c1,1.6,
c1ccc(N2CCN(c3nc4ccccc4n4cnnc34)CC2)cc1,1.17,
O=C1c2ccccc2C(=O)N1CCC1=NCCc2ccccc21,-1.59,
O=C(CCCc1nnc2n3nc(-c4ccccc4)nc3c3ccccc3n12)NCC1CCCO1 (configuration not stated),1.2,
CCC(CC)c1nnc(NC(=O)Cn2cnc3c2c(=O)n(C)c(=O)n3C)s1,-1.36,
COc1ccc2c(c1)NC(=O)C2(O)C(F)(F)F (configuration not stated),2.17 (active),
CCOc1ccc(C2CC(=O)Nc3cc4c(cc32)OCO4)cc1Cl (configuration not stated),-1.12,
Cc1cc(C)cc(CC(CC(=O)Nc2nccs2)C(=O)Nc2nccs2)c1 (configuration not stated),1.18,
Cc1ccc(CN2C(=O)C(C(C)C(=O)NCC3CCCO3)Sc3ccccc32)cc1 (configuration not stated),-1.61,
Cc1ccc(NC(=O)Nc2ccc3c(c2)N(C)C(=O)CS3)c(C)c1,-1.06,
O=C1CC(c2cc(Br)cs2)c2cc3c(cc2N1)OCO3 (configuration not stated),1.13,
NC(=O)c1sc2nc(C3CC3)cc(-c3ccc(Br)cc3)c2c1N,-1.28,
CCC(C)NC(=O)Cn1ncc2c3ccccc3n(C)c2c1=O (configuration not stated),-1.04,
O=C1C2ON(c3ccccc3)C(c3ccncc3)C2C(=O)N1c1ccc(N2CCOCC2)cc1 (configuration not stated),-1.7,
Cc1ccc2nc(NCc3ccc(F)cc3)c3nncn3c2c1,1.08,
CCOC(=O)N1CCN(c2c(NCC3CCCO3)c(=O)c2=O)CC1 (configuration not stated),1.16,
O=C(CN1C(=O)COc2ccc(S(=O)(=O)N3CCCCCC3)cc21)N1CCC2(CC1)OCCO2,-1.25,
COc1ccc(CCNc2ccc3nnc(C)n3n2)c(OC)c1,-1.29,
CCc1nc(N)c(C#N)c(-c2cccnc2)c1C,-2.52 (active),
O=C(Nc1ccc(F)cc1)C(=O)Nc1ccc2nc3n(c(=O)c2c1)CCCCC3,-1.07,
O=C(Cn1ncc2c3ccccc3n(Cc3cccc(Cl)c3)c2c1=O)NCc1cccnc1,-1.25,
O=C1C(c2sc3ccccc3c2O)=Nc2c1ccc1ccccc21,,active

Structure (SMILES),fold change,outcome
CC(C)Oc1ccc(C2CC(=O)Nc3cc4c(cc32)OCCO4)cc1 (configuration not stated),1,
CCCC1=NN(C(=O)CSCc2ccccc2Cl)C(O)(C(F)(F)F)C1 (configuration not stated),-2.03 (active),
CN(CC(=O)O)S(=O)(=O)c1cccc2cccnc12,-1.07,
CN(C1=NS(=O)(=O)c2cc([N+](=O)[O-])ccc21)c1ccccc1,-2.35 (active),
COc1ccc(OC(C)c2nc(-c3ccc(OC)cc3)no2)cc1 (configuration not stated),1.61,
CC1=CC2=NC(=O)/C(=C\c3cc(C)n(-c4ccccc4F)c3C)C(=N)N2O1,-1.81,
COc1ccc(C2c3c(n[nH]c3C)C(=O)N2c2ccc(Br)cc2)c(OC)c1 (configuration not stated),-1.34,
CCn1c(NCc2ccc(Cl)cc2)nc2ccccc21,1.05,
COc1ccc(-n2c(-c3ccco3)nc3c(cnn3-c3ccc(Cl)cc3)c2=O)cc1,-1.39,
CCOC(=O)c1[nH]c2ccc(F)cc2c1N,-1.48,
Cc1nc2c3ccccc3nc(NNC(=O)CCC(=O)N3CCCC(C)C3)n2n1 (configuration not stated),-1.02,
O=C(CSc1nc2[nH]ncc2c(=O)n1-c1ccccc1)Nc1nsc(-c2ccc(Cl)cc2)n1,1.26,
O=c1/c(=C/c2ccc(F)cc2)sc2nc(-c3ccco3)nn12,-1.22,
O=c1oc2cc(O)ccc2cc1-c1nnc(Nc2ccccc2)s1,,active
COCCCN1CN=C(Nc2nc(C)c3ccc(C)cc3n2)NC1,-1.94,
Cc1sc(-c2c(C#N)c(N)nc3c2CCCC3)cc1Br,-4.77 (active),
CCOCCCNc1nc2c(-c3ccccc3)nnn2c2ccccc12,1.12,
CC(C)C(C(=O)O)N1C(=O)/C(=C/c2cccs2)SC1=S (configuration not stated),-3.32 (active),
COc1ccc(Cl)cc1S(=O)(=O)n1ccnc1C(C)C,-4.76 (active),
COC(=O)c1c(NC(=O)Cn2nc(C)c([N+](=O)[O-])c2C)sc2c1CCCC2,-1.68,
CC1=CSC2=NC(=O)/C(=C\c3coc4ccccc4c3=O)C(=N)N12,-1.1,
CC(O)C(Nc1ncnc2ccccc12)C(=O)O (configuration not stated),-1.06,
